Experimental data from PubChem BioAssay (Tox21).
Inconclusive results are not listed. Calls of active or inactive are those of the source. Unless noted, calls come from the whole dose curve; as a rule, active = well fitted curve in the direction sought with a large enough effect in the repeat runs; inconclusive = weak or mixed curves; inactive = no such curve, though single readings can be large; an effect the other way counts as inactive or inconclusive.

How the values were obtained:
[1] = A CellTox Green Cytotoxicity Assay to monitor cytotoxicity in HepG2 cells - 8 hour (AID 1224890); note: nearly all actives have a fitted effect of over 45% in size
Procedure, shortened: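 HepG2 cells, 600/well, preincubated 5 h with CellTox Green dye, then exposed to Tox21 compounds in DMSO at 37 C for up to 40 h. Dead-cell DNA fluorescence read at the indicated time point.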

[2] = qHTS assay to identify small molecule antagonists of the androgen receptor (AR) signaling pathway using the MDA cell line in the presence of 0.5 nM R1881 - cell viability counter screen (AID 1259242); note: nearly all actives have a fitted effect of over 45% in size
Procedure, shortened: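 MDA-kb2 cells (MMTV-luciferase, AR/GR responsive) were treated with compounds plus 0.5 nM R1881 (final) for 16 hr at 37C, 0% CO2. Viability was then read in the same wells as live-cell protease fluorescence (CellTiter-Fluor, 30 min).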

[3] = molecular target: Androgen receptor (Homo sapiens) (UniProt P10275); assay: qHTS assay to identify small molecule antagonists of the androgen receptor (AR) signaling pathway using the MDA cell line in the presence of 0.5 nM R1881 (AID 1259243); note: nearly all actives have a fitted effect of over 50% in size
Procedure, shortened: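 MDA-kb2 cells (MMTV-luciferase, responsive to AR and GR) at 3,000/well, rested 5 h at 37C, 0% CO2, then given compounds plus 0.5 nM R1881 (final) for 16 hr. Luciferase read with ONE-Glo after 30 min at room temperature.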

[4] = molecular target: Estrogen receptor (Homo sapiens) (UniProt P03372); assay: qHTS assay to identify small molecule antagonists of the estrogen receptor alpha (ER-alpha) signaling pathway using the BG1 cell line in the presence of 0.1 nM 17-beta-estradiol (AID 1259244); note: nearly all actives have a fitted effect of over 50% in size
Procedure, shortened: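 VM7Luc4E2 cells (endogenous full-length ER-alpha, 4×ERE-luciferase), kept 5 days in phenol red-free, charcoal-stripped FBS medium; 4,000 cells/well. Compounds added with 0.1 nM (final) 17beta-estradiol, 22 hr at 37C; luminescence read with ONE-Glo after 30 min.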

[5] = qHTS assay to identify small molecule phospholipidosis (PLD) inducers (AID 1259344; active = well fitted curve in the direction sought with a large enough effect; an effect the other way counts as inactive or inconclusive)
Procedure, shortened: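 Phospholipidosis is scored by imaging LipidTOX-stained pits in HepG2 cells exposed to compound for 24 h at 37 C; pit counts and integrated intensities per well and per cell serve as outputs.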

[6] = qHTS assay to identify small molecule HDAC inhibitors (AID 1259364); note: top concentration of the series differs between compounds; nearly all actives have a fitted effect of over 45% in size
Procedure, shortened: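 Wild-type HCT-116 cells, plated overnight at 37 C, exposed to compounds 2 hr at 37 C; luminogenic HDAC-Glo substrate then added 30 min at room temperature. Luminescence reports relative endogenous class I/II HDAC activity.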

[7] = qHTS assay to identify small molecule HDAC inhibitors - cell viability counter screen (AID 1259365); note: series mostly up to about 92 µM; nearly all actives have a fitted effect of over 50% in size
Procedure, shortened: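 Luminescence from CellTiter-Glo, developed 30min at room temperature, reports viability of wild-type HCT-116 cells treated 2hr with compounds at 37 C and 5% CO2 after overnight plating.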

[8] = qHTS assay to identify small molecule agonists of the sonic hedgehog signaling (Shh) pathway - cell viability counter screen (AID 1259366); note: nearly all actives have a fitted effect of over 50% in size
Procedure, shortened: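 Cytotoxicity counter screen run in the same wells as the Shh reporter assay. NIH/3T3 cells carrying a Gli1 response element–driven luciferase were treated with DMSO-dissolved compounds for 24hr, and live-cell protease activity was measured with CellTiter-Fluor.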

[9] = qHTS assay to identify small molecule antagonists of the sonic hedgehog signaling (Shh) pathway - cell viability counter screen (AID 1259367); note: nearly all actives have a fitted effect of over 55% in size
Procedure, shortened: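 Cells: 3T3 Gli1-Luc, 2,000/well, 4 hr pre-incubation. Compounds in DMSO, then conditioned medium. Incubation 24 hr, 37C, 5% CO2. CellTiter-Fluor at 23 hr, 1 hr, fluorescence.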

[10] = qHTS assay to identify small molecule agonists of the sonic hedgehog signaling (Shh) pathway (AID 1259368; calls by dose curve;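 note: NIH/3T3-derived 3T3Gli1-Luc cells carrying a stable Gli1-driven firefly luciferase reporter; series mostly up to about 92 µM; nearly all actives have a fitted effect of over 15% in size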)
Procedure, shortened: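 NIH/3T3-derived 3T3Gli1-Luc cells with stably integrated Gli1-driven firefly luciferase, 2,000 cells/well, compounds added after 4 hr. Incubated 24 hr at 37C, 5% CO2; luminescence read after 30 min with luciferase reagent at room temperature.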

[11] = qHTS assay to identify small molecule antagonists of the sonic hedgehog signaling (Shh) pathway (AID 1259369; calls by dose curve; note: nearly all actives have a fitted effect of over 45% in size)
Procedure, shortened: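 NIH/3T3-derived Gli1-Luc reporter cells plated 4 h, dosed with compound, then stimulated with conditioned medium for 24 h at 37 C. Firefly luciferase luminescence read after 30 min with detection reagent at room temperature.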

[12] = molecular target: Estrogen receptor beta (Homo sapiens) (UniProt Q92731); assay: qHTS assay to identify small molecule agonists of the estrogen receptor beta (ER-beta) signaling pathway (AID 1259377; active = well fitted activation curve with a large enough effect in the signal ratio in the repeat runs, not every such curve was filed as active; the % refers to the signal ratio)
Procedure, shortened: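 HEK293T ER-beta-UAS-bla; 2% charcoal-stripped FBS; cells pre-incubated 6 hr, compound 16 hr, 37C/5% CO2; LiveBLAzer B/G FRET substrate 2 h RT; fluorescence intensity read.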

[13] = qHTS assay to identify small molecule agonists of the androgen receptor (AR) signaling pathway in the presence of an antagonist - cell viability counter screen (AID 1259379);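 note: MDA-kb2 human breast cancer cells carrying an MMTV luciferase reporter; series mostly up to about 92 µM; nearly all actives have a fitted effect of over 25% in size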
Procedure, shortened: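 MDA-kb2 cells (MMTV-luciferase, AR/GR), 3,000/well, 5 h attachment, then 3.0 µM nilutamide (final) and compounds at 15 concentrations. Viability by CellTiter-Fluor fluorescence after 16 h at 37 °C, 0% CO2, in the reporter wells.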

[14] = qHTS assay to identify small molecule agonists of the estrogen receptor beta (ER-beta) signaling pathway - cell viability counter screen (AID 1259380); note: nearly all actives have a fitted effect of over 30% in size
Procedure, shortened: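 ER-beta-UAS-bla HEK293T cells in medium with 2% charcoal-stripped FBS, pre-incubated 6 hr, then treated 16 hr at 37C. Cytotoxicity read in the same wells by CellTiter-Glo luminescence after 30 min at room temperature.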

[15] = molecular target: Androgen receptor (Homo sapiens) (UniProt P10275); assay: qHTS assay to identify small molecule agonists of the androgen receptor (AR) signaling pathway in the presence of an antagonist (AID 1259381; calls by dose curve; note: nearly all actives have a fitted effect of over 15% in size)
Procedure, shortened: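 MDA-kb2 cells carrying MMTV-luciferase (AR/GR responsive), 3,000 cells/well, co-treated with 3.0 uM nilutamide final. Compounds at 15 concentrations, 16 hr at 37C without CO2. Luciferase luminescence read after 30 min with ONE-Glo.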

[16] = qHTS assay to identify small molecule antagonists of the estrogen receptor beta (ER-beta) signaling pathway - cell viability counter screen (AID 1259382);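 note: HEK293T cells carrying ER-beta-UAS-bla reporter stimulated with estradiol; series mostly up to about 92 µM; nearly all actives have a fitted effect of over 55% in size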
Procedure, shortened: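 ER-beta-UAS-bla HEK293T cells in 2% charcoal-stripped FBS medium, treated with compound plus 1 nM 17-beta-estradiol for 16 h at 37C. Viability read by CellTiter-Glo luminescence after 30 min at room temperature in the same wells.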

[17] = molecular target: Estrogen receptor (Homo sapiens) (UniProt P03372); assay: qHTS assay to identify small molecule agonists of the estrogen receptor alpha (ER-alpha) signaling pathway in the presence of an antagonist (AID 1259383; calls by dose curve; note: top concentration of the series differs between compounds; nearly all actives have a fitted effect of over 15% in size)
Procedure, shortened: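 VM7Luc4E2 cells express endogenous full-length ER-alpha with an ERE-luciferase reporter and were hormone-deprived for 5 days. Compounds at 15 concentrations were added with 10.0nM ICI-182,780 for 22hr at 37C. Luminescence was read with ONE-Glo.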

[18] = qHTS assay to identify small molecule agonists or antagonists of the thyroid stimulating hormone receptor (TSHR) signaling pathway - wild type cell line counter screen (AID 1259384; calls by dose curve)
Procedure, shortened: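 Counter screen in untransfected Hek293: compounds (15-point titration, triplicate) plus phosphodiesterase inhibitor Ro20-1724 added after 18 h plating; 30 min RT. Intracellular cAMP via competitive d2/cryptate immunoassay, 1 h incubation.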

[19] = qHTS assay to identify small molecule antagonists of the estrogen receptor alpha (ER-alpha) signaling pathway using the BG1 cell line in the presence of 0.1 nM 17-beta-estradiol - cell viability counter screen (AID 1259241); note: nearly all actives have a fitted effect of over 40% in size
Procedure, shortened: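 VM7Luc4E2, 4,000 cells/well, phenol red-free medium + 10% charcoal-stripped FBS; 24 hr plating; cpd + 0.1 nM E2 final, 22 hr 37C/5% CO2; CellTiter-Fluor 30 min, fluorescence.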

[20] = molecular target: Estrogen receptor beta (Homo sapiens) (UniProt Q92731); assay: qHTS assay to identify small molecule antagonists of the estrogen receptor beta (ER-beta) signaling pathway (AID 1259378; active = well fitted inhibition curve with a large enough effect in the signal ratio in the repeat runs, not every such curve was filed as active; the % refers to the signal ratio)
Procedure, shortened: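 Antagonist mode: compounds added to beta-lactamase reporter HEK293T ER-beta-UAS cells stimulated with E2 (1nM final), 16 hr at 37C. LiveBLAzer B/G FRET substrate, 2 hours room temperature, fluorescence read-out.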
% is set by controls: 0 for no effect and ±100 for the full control effect.

Sequence of Estrogen receptor beta (Homo sapiens) (Q92731 whole entry, looked up): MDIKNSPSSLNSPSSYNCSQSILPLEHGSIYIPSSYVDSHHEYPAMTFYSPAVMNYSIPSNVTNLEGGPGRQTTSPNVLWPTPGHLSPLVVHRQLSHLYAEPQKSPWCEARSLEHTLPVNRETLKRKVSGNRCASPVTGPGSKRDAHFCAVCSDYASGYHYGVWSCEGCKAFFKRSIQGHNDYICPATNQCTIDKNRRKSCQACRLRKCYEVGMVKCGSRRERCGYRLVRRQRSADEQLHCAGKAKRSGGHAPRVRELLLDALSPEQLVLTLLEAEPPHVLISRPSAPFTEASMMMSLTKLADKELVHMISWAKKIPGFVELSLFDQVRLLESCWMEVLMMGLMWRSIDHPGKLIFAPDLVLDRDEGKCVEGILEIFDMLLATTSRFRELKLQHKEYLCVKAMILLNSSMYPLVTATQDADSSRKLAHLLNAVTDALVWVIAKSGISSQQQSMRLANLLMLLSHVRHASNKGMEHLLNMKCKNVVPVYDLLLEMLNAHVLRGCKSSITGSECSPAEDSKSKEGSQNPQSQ
Sequence of Androgen receptor (Homo sapiens) (P10275 whole entry, looked up): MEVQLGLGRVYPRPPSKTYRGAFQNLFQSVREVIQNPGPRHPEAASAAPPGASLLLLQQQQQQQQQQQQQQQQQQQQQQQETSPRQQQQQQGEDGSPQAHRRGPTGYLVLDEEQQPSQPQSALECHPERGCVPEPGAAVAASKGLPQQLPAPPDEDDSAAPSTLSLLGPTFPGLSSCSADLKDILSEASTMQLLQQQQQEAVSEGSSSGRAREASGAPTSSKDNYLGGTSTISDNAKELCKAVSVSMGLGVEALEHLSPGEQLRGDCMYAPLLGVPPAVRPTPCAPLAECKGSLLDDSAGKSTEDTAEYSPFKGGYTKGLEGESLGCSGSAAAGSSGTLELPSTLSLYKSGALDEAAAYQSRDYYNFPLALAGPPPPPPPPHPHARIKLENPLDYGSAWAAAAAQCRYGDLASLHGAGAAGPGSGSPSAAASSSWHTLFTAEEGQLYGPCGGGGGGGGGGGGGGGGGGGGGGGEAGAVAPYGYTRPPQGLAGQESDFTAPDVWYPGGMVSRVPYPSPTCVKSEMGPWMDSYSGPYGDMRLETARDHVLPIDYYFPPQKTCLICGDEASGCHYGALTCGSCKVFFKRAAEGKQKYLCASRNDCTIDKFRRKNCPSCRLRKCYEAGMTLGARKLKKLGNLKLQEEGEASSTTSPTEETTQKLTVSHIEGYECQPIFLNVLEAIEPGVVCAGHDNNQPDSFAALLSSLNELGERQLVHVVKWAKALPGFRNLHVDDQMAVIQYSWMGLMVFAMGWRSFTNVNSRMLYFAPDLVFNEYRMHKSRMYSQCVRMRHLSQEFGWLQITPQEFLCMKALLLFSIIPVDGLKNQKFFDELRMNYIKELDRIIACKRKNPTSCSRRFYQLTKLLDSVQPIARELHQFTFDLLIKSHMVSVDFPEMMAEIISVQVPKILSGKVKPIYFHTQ
Sequence of Estrogen receptor (Homo sapiens) (P03372 whole entry, looked up): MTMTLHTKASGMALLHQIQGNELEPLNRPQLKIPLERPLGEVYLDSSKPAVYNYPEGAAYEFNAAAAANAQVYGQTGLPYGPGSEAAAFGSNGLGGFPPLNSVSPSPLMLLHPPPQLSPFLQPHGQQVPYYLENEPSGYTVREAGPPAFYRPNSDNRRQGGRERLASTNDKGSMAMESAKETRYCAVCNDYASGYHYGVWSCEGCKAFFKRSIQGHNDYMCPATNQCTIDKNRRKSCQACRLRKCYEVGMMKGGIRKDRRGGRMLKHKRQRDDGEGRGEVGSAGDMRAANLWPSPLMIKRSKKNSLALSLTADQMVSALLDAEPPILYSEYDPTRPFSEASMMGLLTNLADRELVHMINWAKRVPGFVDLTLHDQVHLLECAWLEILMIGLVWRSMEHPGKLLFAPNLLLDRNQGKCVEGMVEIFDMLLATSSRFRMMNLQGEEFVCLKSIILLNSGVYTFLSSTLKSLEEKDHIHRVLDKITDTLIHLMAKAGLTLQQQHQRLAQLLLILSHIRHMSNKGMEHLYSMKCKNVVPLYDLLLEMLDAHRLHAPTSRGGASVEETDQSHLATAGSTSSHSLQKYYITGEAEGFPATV

NCC[C@H](O)C(=O)N[C@@H]1C[C@H](N)[C@@H](O[C@H]2O[C@H](CN)[C@@H](O)[C@H](O)[C@H]2O)[C@H](O)[C@H]1O[C@H]1O[C@H](CO)[C@@H](O)[C@H](N)[C@H]1O
inactive: cytotoxicity increase [1] -0.472% [at 0.29 µM] | viability change, negative = cytotoxic [2] 0.273% [at 0.349 µM] | activity, negative = inhibition [3] 0.695% [at 0.349 µM] | activity change, negative = inhibition [4] 9.86% [at 0.349 µM] | Potency [5] | activity change, negative = inhibition [6] 5.91% [at 0.349 µM] | activity change, negative = cytotoxicity [7] 1.82% [at 0.349 µM] | viability change, negative = cytotoxic [8] 2.12% [at 0.349 µM] | viability change, negative = cytotoxic [9] 1.11% [at 0.349 µM] | activity change [10] 0.203% [at 0.349 µM, hits give high values] | activity change, negative = inhibition [11] 22.5% [at 0.349 µM] | activation [12] 0.597% [at 0.348 µM] | activity change, negative = cytotoxicity [13] 1.61% [at 0.35 µM] | activity change, negative = cytotoxicity [14] 1.09% [at 0.349 µM] | activation [15] 0.148% [at 0.349 µM] | activity change, negative = cytotoxicity [16] 1.11% [at 0.349 µM] | activation [17] 1.1% [at 0.349 µM] | cAMP activity change [18] -0.997% [at 0.349 µM]

c1ccc(SCCSc2ccccc2)cc1
inactive: Potency [1] | outcome [19] | outcome [2] | outcome [7] | Potency [8] | outcome [9] | Potency [11] | outcome [12] | Potency [20] | Potency [13] | Potency [14] | Potency [15] | Potency [16] | outcome [18]

Nc1cc(C(Cl)=C(Cl)Cl)c(S(N)(=O)=O)cc1S(N)(=O)=O
inactive: Potency [1] | outcome [2] | outcome [4] | Potency [5] | Potency [6] | outcome [7] | Potency [8] | outcome [9] | Potency [10] | Potency [11] | outcome [12] | Potency [13] | Potency [16] | Potency [17] | outcome [18]

Cc1onc(-c2ccccc2)c1-c1ccc(S(N)(=O)=O)cc1
inactive: Potency [1] | outcome [2] | Potency [5] | outcome [7] | outcome [9] | Potency [10] | outcome [12] | Potency [13] | Potency [14] | Potency [16]

Cc1ccccc1Br
inactive: Potency [1] | outcome [2] | outcome [7] | Potency [8] | outcome [9] | Potency [10] | outcome [12] | Potency [13] | Potency [14] | Potency [16] | outcome [18]

O=C(O)c1ccccc1-c1ccc(C(F)(F)F)cc1
inactive: Potency [1] | outcome [2] | outcome [4] | Potency [5] | outcome [7] | Potency [8] | outcome [9] | Potency [10] | Potency [11] | Potency [13] | Potency [14] | Potency [16] | Potency [17] | outcome [18]

CO[Si](OC)(OC)OC
inactive: Potency [1] | outcome [2] | outcome [7] | Potency [8] | outcome [9] | Potency [10] | outcome [12] | Potency [20] | Potency [13] | Potency [14] | Potency [16] | outcome [18]

CN(C)C(=O)Nc1ccccc1
inactive: Potency [1] | outcome [2] | outcome [4] | Potency [6] | outcome [7] | outcome [9] | Potency [10] | Potency [11] | outcome [12] | Potency [20] | Potency [13] | Potency [14] | Potency [16] | Potency [17] | outcome [18]
